Among the data in the supplement of paper PMC6555819 are PBM binding z-score values, retold here.

The subject of the test is VDR:RXRa (NR concentration 270 nM, RXRa partner concentration 90 nM). Put plainly: PBM binding z-score (relative to random genomic background probes); higher = stronger binding; sequences stand for … in GC…GCGATTGACAGCGTAGAATGAAGG
As for the experimental part:
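Protein-binding microarray (Agilent 4x180K custom design, double-stranded 60-nt probes: 5' GC cap, 34-nt variable region, 24-nt constant primer region; full probe sequence given). Purified or IVT nuclear receptor:RXRα heterodimers (3:1 NR:RXRα, mostly 270:90 nM) or homodimers were incubated for 1 h in PBS with 2% milk and no ligand, then detected with Alexa488 antibodies. Fluorescence from o1-orientation probes (~5 replicates averaged) was converted to z-scores against 500 random hg19 background probes. Variable regions are seed direct-repeat (DR0–DR5) sites, all their single-nucleotide variants and half-site ablations.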
With CGTCCAAGGTCAAGGTCAGCGAAAGAGACTCGAA, the PBM binding z-score worked out at 4.97.

CCATACGGGTCACTCCAGGTTATAGCATCGGAGT displayed a PBM binding z-score of 4.11.

As to TCTGCTAGGTCAACGATGGTCAGCCAATCTGCTA, the PBM binding z-score is 1.66.

Sequence TCTATTAGTTGAAGGGCAGCCGACGAGTCCGTTT returned a PBM binding z-score of 0.97.

TCATATAGGTAAAGATGAAAGTCGAACGATATGA gave a PBM binding z-score of 0.437.

GGAACGAGGGCAACGTTGATAGCATCTGTCGACG showed a PBM binding z-score of 0.229.

On to CATAGCAGGCCAATCTGGGTCACTCAAGGCTTGA, for which the PBM binding z-score turned out to be 0.95.

The sequence CCTACTGGGCCATTCAGTGGTCATTGATCATATG gave a PBM binding z-score of -0.487.

In the case of ATACAAAGGTGATCGTGAGGTCGTTGATACTAAC, the PBM binding z-score was 4.59.

Sequence ATCTCTAGGTAAGACTCAGTTGAGTGAAGAACGC showed a PBM binding z-score of -0.0518.

For the sequence CGTCAAAGTTCAACTAAGGTAACGTAGAGCACGC, the PBM binding z-score was 4.59.

TCTACAGGGTCAAAGGCCAGAGTACGAATGTCGA had a PBM binding z-score of 4.56.

CGTCCAAGGTCAGAGAAGTCAGTGAATGCCGAGT: the PBM binding z-score is 3.15.

TTACCAAGGTGAAAGGCCGTTGATGCACGCCTTG had a PBM binding z-score of 0.0595.

Regarding CCTACTGGGCCATTCAGAGATCATTGATCATATG, the PBM binding z-score is -0.415.

ACTTACGGGTCAACGAGGTTAGAGCACGCGTATA had a PBM binding z-score of 7.15.

As for TATACAGGGACAAAGGCCAGAGTACGAATGTCGA, the PBM binding z-score came out at 0.123.

ACAGACAGGGGATGAAGGTAACTCAGGCTATCAT: the PBM binding z-score amounted to 0.0836.

The sequence GATACAGGGTCACCTAGAGGCCAGAGTATGGAAA registered a PBM binding z-score of 4.76.

In turn, TCATATAGGTAAATGCTAGGTGACAGTCCGATCT had a PBM binding z-score of 0.746.

The sequence TAGCCTAGGTCATTGGGTCAGTATAGTACGCATC yielded a PBM binding z-score of 4.26.

Regarding AGAACGAGGGCAATGAGTTGATACCACGGGTGGC, the PBM binding z-score was found to be 5.25.

In the case of GCGACTGCGGCATCAGCAGGTTACCATAACTTAA, the PBM binding z-score was -0.5.

For ATCTCTAGGTAAAGATAGTGCAGTGAATGCAAAT, the PBM binding z-score worked out at 0.0652.

CGAACTAGCTCAGAACAGGACAGTGAAGGATGAT showed a PBM binding z-score of -0.427.

ATACCAAGGTGATTGTGAGGTCGTTGATACTAAC registered a PBM binding z-score of 3.53.

Take TCTTGTAGATCAAGCAGGTTAACAAAGCCTGAGT: the PBM binding z-score worked out at 0.729.

CCTACTGGGCCAAAGGTCATTGATTCCAATGCTC had a PBM binding z-score of 4.75.

In turn, TCGAGTAGGTTAGGGGCATTTAGAATGGCGTCGA yielded a PBM binding z-score of 0.556.

The sequence CCTACTGTGCCATCAGGTCATTGATATCAACGTT registered a PBM binding z-score of 2.56.

Sequence GCTGCTAGGTGAACTGATGGTCAGCTAAAGCTCG yielded a PBM binding z-score of -0.124.

As to AGTCAAAGCTCATCTAGGTAACGTAAGATATGCT, the PBM binding z-score was -0.215.

Take TTACCAAGGTGAAGGACGTTGATCCCTCTGTAGA: the PBM binding z-score came to 0.111.

Turning to ACTATTAGTTGACTTAGGGCAGCCGATACGACGC, the PBM binding z-score amounted to 0.0476.

The sequence TCTTGTCGATCAAGCAGGTTAAGAAAGCCTGAGT displayed a PBM binding z-score of 0.107.

As for CGGACTAGGTCAGAACAGGACAGTGAAGGATGAT, the PBM binding z-score was 0.538.

CGAACTAGGTCAAGGTCAAAGTCGGTTTGTGCCA: the PBM binding z-score amounted to 4.97.

With GGAACGAGGGCAAAGTTTATAGCATCTGTCGACG, the PBM binding z-score is 1.92.

As for CCTCGGAGGACAACAGGAAGTCAGAGCTGCCAGA, the PBM binding z-score is -0.718.

On to TCGAGTAGGTTACCAAAGGGGCATTCAGCTTTCT, for which the PBM binding z-score amounted to 0.89.
